Source: PubChem BioAssay
MITF act: activators of MITF-driven TRPM1 promoter activity in SK-MEL-5 cells | SK-MEL-5 TRPM1-promoter luciferase, 24 h; % of positive control, neutral wells = 0 | activation, % at 12.5 µM | 300,000 tested, 0.75% active;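 active = mean activation of at least 80% with every replicate also reaching 80%; inconclusive = mean reaches 80% but some replicate falls short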;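 also: 0% = neutral control wells and 100% = parthenolide positive control wells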
GAA850 FXN act: activators of GAA850 frataxin (FXN) promoter; HEK293 lucGAA850 FXN promoter luciferase reporter, 24 h; percent of 10 µM SAHA response; activation, % at 6 µM; 360,000 tested, 0.56% active; AID 540364;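 active = activation above the average of all compounds screened plus 3 SD, cutoff fixed separately per campaign, cut at about 7.5% in these data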;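 also: 0% = DMSO wells and 100% = 10 µM SAHA wells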
Wnt act: Wnt/beta-catenin pathway activation; Wnt/beta-catenin reporter cell assay, activator, plate reader; activation, % at 9.35 µM; 300,000 tested, 1.2% active; in the data active = activation above about 30%, passing the limit was not always enough; inconclusive = no clear call, values can overlap the other calls;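 also: 0% = neutral control wells and 100% = positive control wells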
esBAF inh: SWI/SNF esBAF complex inhibition. reporter increase, % at 12.5 µM. AID 602393. mouse ES cells, Bmi1-luciferase knock-in reporter, 24 h; 100% = twice the neutral-well signal. 350,000 tested, 2% active; in the data active = activation above about 40%; inconclusive = no clear call, values can overlap the other calls;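 also: 0% = median of the plate's neutral control wells and 100% = double that signal; a rise in the Bmi1 reporter signal indicates esBAF inhibition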
Numbers without * were called inactive; ? = inconclusive; . = no result given; ! = not active in a repeat. Only some compounds are listed: those with a hit (about 2.8% of all), similar ones and a draw of the others.

SMILES	MITF act	GAA850 FXN act	Wnt act	esBAF inh
Cc1noc(C)c1S(=O)(=O)Nc1ccc2c(c1)C(=O)N([C@H](C)CO)C[C@H](C)[C@H](CN(C)C(=O)Nc1ccccc1)O2	.	.	.	3
CN1CCc2c(sc3c2C(=O)NC(c2ccccc2)N3)C1 (configuration not stated)	2	0	20	.
O=C(O)c1ccc(/C=N/N2CCN(c3ccccc3)CC2)cc1	35	4	6	42*
Cc1ccccc1-c1noc(-c2ccccc2F)n1	107*	5	-1	67*
O=C(C[C@H]1CC[C@@H]2[C@H](COC[C@H](O)CN2C(=O)c2ccccc2)O1)NCc1cccc(F)c1	.	.	.	-6
COc1cccc(OCc2cc(C(=O)NCc3ccccn3)no2)c1	110*	6	16	61*
CC(C)(C)c1ccc(C(=O)NCCCNC(=O)c2cccnc2)cc1	12	0	-4	47*
Cc1ccc(C(=O)Nc2ccc(C(=O)N/N=C/c3c[nH]c4ccccc34)cc2)cc1	1	-1	7	.
COc1ccc(NC(=O)Nc2nnc(-c3ccco3)s2)cc1	78	5	53*	30
O=C(O)c1cc(-c2ccc(/C=N/N3C(=O)C4C5C=CC(CC5)C4C3=O)o2)ccc1Cl (configuration not stated)	1	-2	0	.
COc1ccc(NC(=O)c2ccc(=O)oc2)cc1	-7	1	3	0
Cc1ccc(Cn2cc(/C=N/Nc3ccc([N+](=O)[O-])cn3)c3ccccc32)cc1	14	3	-2	45*
COc1cc(C)ccc1OCCCOc1ccccc1Cl	126*	5	.	71*
c1ccc(-c2nc3ccccc3s2)nc1	58	3	59*!	11
CN(C)S(=O)(=O)c1ccc(C(=O)Nc2nc3ccccc3[nH]2)cc1	62	1	13	66*
COc1ncccc1-c1nnn(-c2ccc(C)cc2)n1	57	2	39*	?
C[C@H]1CCCCO[C@@H](CN(C)C)[C@@H](C)CN([C@@H](C)CO)C(=O)c2cc(NS(=O)(=O)c3ccc(F)cc3)ccc2O1	.	.	.	-6
O=C(C[C@H]1C=C[C@H](NC(=O)Nc2ccc3c(c2)OCO3)[C@@H](CO)O1)NCc1ccc(F)cc1	.	.	.	-5
CN(Cc1ccccc1)S(=O)(=O)c1ccc(Cl)c(C(=O)NCCCN2CCOCC2)c1	-3	-1	57*	-2
COc1ccccc1C1CC(c2cccs2)=NN1C(=O)CCC(=O)O (configuration not stated)	-15	0	-2	4
CCCC(=O)Nc1ccc2c(c1)C(=O)N(C)[C@H]1CC[C@H](CC(=O)NCC(F)(F)F)O[C@@H]1CO2	.	.	.	3
CC(=O)c1ccc(OCc2cc(C(=O)NC(C)CCn3cccn3)no2)cc1 (configuration not stated)	78	0	14	71*
Cc1noc(C)c1NC(=O)Nc1ccc2c(c1)CC(=O)N([C@H](C)CO)C[C@@H](C)[C@@H](CN(C)S(=O)(=O)c1cccs1)O2	.	.	.	-4
C[C@H]1CCCCO[C@@H](CN(C)S(=O)(=O)c2cccs2)[C@@H](C)CN([C@@H](C)CO)C(=O)c2cc(NC(=O)Nc3ccc4c(c3)OCO4)ccc2O1	.	.	.	-3
Clc1ccc(C=NN2CCCCCC2)cc1Cl	56	3	56*	.
SMILES	MITF act	GAA850 FXN act	Wnt act	esBAF inh
O=C(C[C@@H]1CC[C@H]2[C@@H](COC[C@@H](O)CN2Cc2cc(F)cc(F)c2)O1)NC1CCCC1	.	.	.	-2
COc1ccc2c(c1)c1nc3ccccc3nc1n2Cc1ccc(OC)c(OC)c1	1	5	-5	.
O=C(Nc1nc2ccc([N+](=O)[O-])cc2s1)c1ccco1	.	.	52*	.
Cc1ccc(-c2n[nH]c(Cc3ccccc3)n2)cc1	?	6	0	54*
Cc1ccc(-c2nc(-c3cccnc3)no2)c(C)c1	.	4	.	44*
CN(C)c1ncccc1-c1nc2ccccc2s1	-1	2	-2	.
COc1ccc(NC(=O)N(C)C[C@@H]2Oc3ccc(NS(=O)(=O)c4ccccc4)cc3C(=O)N([C@@H](C)CO)C[C@H]2C)cc1	.	.	.	0
O=C(NCc1nnc(SCC(=O)N2CCCCC2)o1)c1c(F)cccc1F	3	0	-1	-5
COc1ccc(-c2csc(N3CCSCC3)n2)cc1	75	4	?	47*
CCCC(=O)Nc1ccc2c(c1)C(=O)N(C)C[C@H](OC)[C@H](C)CN(C(=O)c1cccnc1)[C@@H](C)CO2	.	.	.	-4
Cc1ccc2[nH]cc(CCNC(=O)Nc3ccccc3)c2c1	-3	-1	.	-5
CNC[C@@H]1Oc2ccc(NS(=O)(=O)c3ccc(C)cc3)cc2CC(=O)N([C@@H](C)CO)C[C@@H]1C	.	.	.	1
CN(C)C(=O)[C@@H]1[C@@H](CO)[C@@H]2Cn3c(ccc(C4=CCCCC4)c3=O)[C@@H]2N1C(=O)c1ccccc1F	.	.	.	0
O=C(COc1cc(Cl)c(Cl)cc1Cl)Nc1cccc(O)c1	139*	-1	45*	.
Clc1ccc(CSc2snnc2-c2ccccc2)c(Cl)c1	.	3	38*	?
CN(CC(=O)Nc1ccc(Cl)c(S(=O)(=O)N(C)C)c1)Cc1ccccc1	59	1	9	65*
O=C(Nc1cccc(Cl)c1)N[C@@H]1CC[C@H](CCn2cc(Cc3ccccc3)nn2)O[C@H]1CO	.	.	.	-3
C[C@@H]1CN([C@H](C)CO)C(=O)c2cc(NS(=O)(=O)c3ccc(F)cc3)ccc2O[C@H]1CN(C)Cc1ccc(C(=O)O)cc1	.	.	.	-3
COc1ccc([C@@H](C)NC(=O)c2ccc3oc(C(C)C)nc3c2)cc1	55	2	18	64*
N#Cc1cc(C#N)c(N2CCN(c3ccccn3)CC2)nc1N	98*	7	30	.
CCOC(=O)/C(C#N)=C1/C=CN(c2ccc(C)cc2)C=N1	60	2	20	47*
Nc1nc(N2CCN(C(=O)c3ccco3)CC2)nc2ccccc12	.	6	.	.
CC(C(=O)N1CCOCC1)N1C(=O)c2cccc3cccc(c23)C1=O (configuration not stated)	-10	3	33*	.
O=C(CN(Cc1ccccc1)C(=O)c1cc2c(s1)CCC2)NCc1cccs1	6	0	-5	5
O=C(C[C@@H]1C=C[C@H](NS(=O)(=O)c2ccccc2)[C@@H](CO)O1)N1CCc2ccccc2C1	.	.	.	2
SMILES	MITF act	GAA850 FXN act	Wnt act	esBAF inh
CC(C)NC(=O)Nc1ccc2c(c1)CC(=O)N([C@@H](C)CO)C[C@H](C)[C@H](CN(C)CC1CCCCC1)O2	.	.	.	-3
O=C(Nc1ccc(O)cc1)c1ccc(NC(=O)c2cccs2)cc1	73	1	23	33
CCCSc1nc2cc(S(=O)(=O)N3CCOCC3)ccc2n1CC	4	2	-2	.
CC(=O)Nc1cccc(OCCCNC(=O)c2ccc(F)cc2)c1	14	0	14	5
CCOC(=O)C(=O)Cc1nc2ccccc2s1	-2	3	10	.
C(=N\N=C\c1cccnc1)/c1cccnc1	0	-2	.	.
